From the supplement of paper PMC7765376
Structures can show the parent of a compound that is named as a salt. Whole data set: some 1,500 compounds, median “Excess HSA synergy score (sum over dose matrix of excess over highest single agent)” near 43, cut for the lowest 2% near -900. The entries come from a sample that favours the lowest values as a whole.

System: PEO-1
Experiment: Excess HSA synergy score (sum over dose matrix of excess over highest single agent) (score (summed % response)); higher = less synergy / more antagonism (negative = synergy)
Conditions: 72 h, read-out: viability/apoptosis luminescence (CellTiter-Glo or Caspase3-Glo / not stated per table)
[1] = matrix design: 6x6, 5-fold dilutions (primary screen)
[2] = matrix design: 10x10, 9-step dilutions (confirmatory)

Structure (SMILES)	Excess HSA synergy score [1]	Excess HSA synergy score [2]
C/C=C/C[C@@H](C)C(=O)[C@H]1C(=O)N[C@@H](C(C)C)C(=O)N(C)CC(=O)N(C)[C@@H](CC(C)C)C(=O)N[C@@H](C(C)C)C(=O)N(C)[C@@H](CC(C)C)C(=O)N[C@@H](C)C(=O)N[C@H](C)C(=O)N(C)[C@@H](CC(C)C)C(=O)N(C)[C@@H](CC(C)C)C(=O)N(C)[C@@H](C(C)C)C(=O)N1C [Valspodar] + CC[C@H](NC(=O)[C@H](C)NC)C(=O)N1C[C@@H](O)C[C@H]1Cc1c(-c2[nH]c3cc(F)ccc3c2C[C@@H]2C[C@H](O)CN2C(=O)[C@H](CC)NC(=O)[C@H](C)NC)[nH]c2cc(F)ccc12 [Birinapant]	173	–
Nc1ccn([C@@H]2CO[C@H](CO)O2)c(=O)n1 [Troxacitabine] + CC[C@H](NC(=O)[C@H](C)NC)C(=O)N1C[C@@H](O)C[C@H]1Cc1c(-c2[nH]c3cc(F)ccc3c2C[C@@H]2C[C@H](O)CN2C(=O)[C@H](CC)NC(=O)[C@H](C)NC)[nH]c2cc(F)ccc12 [Birinapant]	152	–
Nc1ccccc1NC(=O)c1ccc(CNC(=O)OCc2cccnc2)cc1 [Entinostat] + CC[C@H](NC(=O)[C@H](C)NC)C(=O)N1C[C@@H](O)C[C@H]1Cc1c(-c2[nH]c3cc(F)ccc3c2C[C@@H]2C[C@H](O)CN2C(=O)[C@H](CC)NC(=O)[C@H](C)NC)[nH]c2cc(F)ccc12 [Birinapant]	-296	–
Cc1ccc(NC(=O)c2ccc(CN3CCN(C)CC3)cc2)cc1Nc1nccc(-c2cccnc2)n1 [Imatinib] + CC[C@H](NC(=O)[C@H](C)NC)C(=O)N1C[C@@H](O)C[C@H]1Cc1c(-c2[nH]c3cc(F)ccc3c2C[C@@H]2C[C@H](O)CN2C(=O)[C@H](CC)NC(=O)[C@H](C)NC)[nH]c2cc(F)ccc12 [Birinapant]	-103	–
Nc1ncn([C@@H]2O[C@H](CO)[C@@H](O)[C@H]2O)c(=O)n1 [5-Azacitidine] + CC[C@H](NC(=O)[C@H](C)NC)C(=O)N1C[C@@H](O)C[C@H]1Cc1c(-c2[nH]c3cc(F)ccc3c2C[C@@H]2C[C@H](O)CN2C(=O)[C@H](CC)NC(=O)[C@H](C)NC)[nH]c2cc(F)ccc12 [Birinapant]	-38.5	–
CCCCCCCCc1ccc(CCC(N)(CO)CO)cc1 [Fingolimod hydrochloride] + CC[C@H](NC(=O)[C@H](C)NC)C(=O)N1C[C@@H](O)C[C@H]1Cc1c(-c2[nH]c3cc(F)ccc3c2C[C@@H]2C[C@H](O)CN2C(=O)[C@H](CC)NC(=O)[C@H](C)NC)[nH]c2cc(F)ccc12 [Birinapant]	-38.3	–
O=C(/C=C/c1cccnc1)NCCCCC1CCN(C(=O)c2ccccc2)CC1 [Daporinad] + CC[C@H](NC(=O)[C@H](C)NC)C(=O)N1C[C@@H](O)C[C@H]1Cc1c(-c2[nH]c3cc(F)ccc3c2C[C@@H]2C[C@H](O)CN2C(=O)[C@H](CC)NC(=O)[C@H](C)NC)[nH]c2cc(F)ccc12 [Birinapant]	312	–
COc1ccc(-c2cc3c(C)nc(N)nc3n([C@H]3CC[C@H](OCCO)CC3)c2=O)cn1 + CC[C@H](NC(=O)[C@H](C)NC)C(=O)N1C[C@@H](O)C[C@H]1Cc1c(-c2[nH]c3cc(F)ccc3c2C[C@@H]2C[C@H](O)CN2C(=O)[C@H](CC)NC(=O)[C@H](C)NC)[nH]c2cc(F)ccc12 [Birinapant]	-32.5	–
CC(C)N(CC[C@H](c1ccccc1)c1cc(CO)ccc1O)C(C)C + CC[C@H](NC(=O)[C@H](C)NC)C(=O)N1C[C@@H](O)C[C@H]1Cc1c(-c2[nH]c3cc(F)ccc3c2C[C@@H]2C[C@H](O)CN2C(=O)[C@H](CC)NC(=O)[C@H](C)NC)[nH]c2cc(F)ccc12 [Birinapant]	309	–
Nc1ccn([C@@H]2CS[C@H](CO)O2)c(=O)n1 [Lamivudine] + CC[C@H](NC(=O)[C@H](C)NC)C(=O)N1C[C@@H](O)C[C@H]1Cc1c(-c2[nH]c3cc(F)ccc3c2C[C@@H]2C[C@H](O)CN2C(=O)[C@H](CC)NC(=O)[C@H](C)NC)[nH]c2cc(F)ccc12 [Birinapant]	228	–
Nc1ccn([C@@H]2O[C@H](CO)[C@@H](O)[C@H]2O)c(=O)n1 [Cytidine] + CC[C@H](NC(=O)[C@H](C)NC)C(=O)N1C[C@@H](O)C[C@H]1Cc1c(-c2[nH]c3cc(F)ccc3c2C[C@@H]2C[C@H](O)CN2C(=O)[C@H](CC)NC(=O)[C@H](C)NC)[nH]c2cc(F)ccc12 [Birinapant]	170	–
O=C(c1ccc(F)c(F)c1Nc1ccc(I)cc1F)N1CC(O)([C@@H]2CCCCN2)C1 [Cobimetinib] + CC[C@H](NC(=O)[C@H](C)NC)C(=O)N1C[C@@H](O)C[C@H]1Cc1c(-c2[nH]c3cc(F)ccc3c2C[C@@H]2C[C@H](O)CN2C(=O)[C@H](CC)NC(=O)[C@H](C)NC)[nH]c2cc(F)ccc12 [Birinapant]	148	–
Nc1ccn([C@@H]2O[C@H](CO)[C@@H](O)[C@@H]2O)c(=O)n1 [Cytarabine] + CC[C@H](NC(=O)[C@H](C)NC)C(=O)N1C[C@@H](O)C[C@H]1Cc1c(-c2[nH]c3cc(F)ccc3c2C[C@@H]2C[C@H](O)CN2C(=O)[C@H](CC)NC(=O)[C@H](C)NC)[nH]c2cc(F)ccc12 [Birinapant]	-388	-1320
CC(=O)NCC(=O)N1[C@@H]2CC[C@H]1c1ccc(Nc3ncc(C(F)(F)F)c(NC4CCC4)n3)cc12 + CC[C@H](NC(=O)[C@H](C)NC)C(=O)N1C[C@@H](O)C[C@H]1Cc1c(-c2[nH]c3cc(F)ccc3c2C[C@@H]2C[C@H](O)CN2C(=O)[C@H](CC)NC(=O)[C@H](C)NC)[nH]c2cc(F)ccc12 [Birinapant]	-154	–
CCCCN1CCC(CNC(=O)c2c3n(c4ccccc24)CCCO3)CC1 [Piboserod hydrochloride] + CC[C@H](NC(=O)[C@H](C)NC)C(=O)N1C[C@@H](O)C[C@H]1Cc1c(-c2[nH]c3cc(F)ccc3c2C[C@@H]2C[C@H](O)CN2C(=O)[C@H](CC)NC(=O)[C@H](C)NC)[nH]c2cc(F)ccc12 [Birinapant]	-0.918	–
Nc1ccn([C@@H]2O[C@H](CO)[C@@H](O)C2(F)F)c(=O)n1 [Gemcitabine] + CC[C@H](NC(=O)[C@H](C)NC)C(=O)N1C[C@@H](O)C[C@H]1Cc1c(-c2[nH]c3cc(F)ccc3c2C[C@@H]2C[C@H](O)CN2C(=O)[C@H](CC)NC(=O)[C@H](C)NC)[nH]c2cc(F)ccc12 [Birinapant]	-59.3	-1130
Nc1ccccc1NC(=O)c1ccc(CNc2nccc(-c3cccnc3)n2)cc1 [Mocetinostat] + CC[C@H](NC(=O)[C@H](C)NC)C(=O)N1C[C@@H](O)C[C@H]1Cc1c(-c2[nH]c3cc(F)ccc3c2C[C@@H]2C[C@H](O)CN2C(=O)[C@H](CC)NC(=O)[C@H](C)NC)[nH]c2cc(F)ccc12 [Birinapant]	-263	-1360
